# Test results published in PubChem BioAssay (NCATS).
# Results filed as inconclusive are left out. Unmarked numbers belong to inactive results. Active and inactive are the calls of the source. Calls follow the shape of the dose curve; as a rule, active = well fitted cell-killing curve with a large enough effect; inconclusive = small, poorly fitted or top-dose-only effect, or effect the other way; inactive = flat fitted curve, though single readings scatter.
# Tested on: Es-2
# Assay: Primary qHTS to identify gynecologic anti-cancer compounds using libraries of approved drugs and bioactive compounds (AID 1345084); also: nearly all actives have a fitted effect of over 55% in size
# Settings: Gynecologic cancer cell panel viability, ATPlite luminescence, 48 h; series mostly up to 57.5 µM; activity change, negative = cytotoxicity: at the top concentration
# How it was run: (§1)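 Five-concentration response, 48 h; readout is ATP-driven luciferase luminescence.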
# % is scaled to controls: 0 for no effect and ±100 for the full control effect; potency is read from the fitted curve at half-maximal effect.
Structure (SMILES),"activity change, negative = cytotoxicity [%]",Potency
CO[C@H]1C=CO[C@@]2(C)Oc3c(C)c(O)c4c(O)c(c(/C=N/N5CCN(C)CC5)c(O)c4c3C2=O)NC(=O)/C(C)=C\C=C[C@H](C)[C@H](O)[C@@H](C)[C@@H](O)[C@@H](C)[C@H](OC(C)=O)[C@@H]1C,-0.0635,
CCOc1ccccc1C(N)=O,3.21,
O=C1OC(CN2CCOCC2)CN1/N=C/c1ccc([N+](=O)[O-])o1 (centres undefined),-18.1,
CN(C)CCOC(=O)C(c1ccccc1)C1(O)CCCC1 (centres undefined),-1.08,
CC[C@H](c1ccc(O)cc1)[C@@H](CC)c1ccc(O)cc1,-14.2,
C[C@@]12C(=O)OC(=O)[C@]1(C)C1CCC2O1,,10 µM (active)
O=C(Oc1cccc2cccnc12)c1ccccc1,-2.37,
CCCCCCCCCCCCSCCOCCO,2.39,
C[C@H]1[C@H]2CC[C@H]3[C@@H]4CC=C5C[C@@H](N(C)C)CC[C@]5(C)[C@H]4CC[C@]23CN1C,-18.9,
CCCCC(CC)CN1CN(CC(CC)CCCC)CC(C)(N)C1 (centres undefined),5.21,
C#C[C@]1(OC(C)=O)CC[C@H]2[C@@H]3CCC4=C/C(=N/O)CC[C@@H]4[C@H]3CC[C@@]21CC,15.1,
CCCCc1cc2ccccc2c(OCCN(C)C)n1,-2.95,
CN(CCCN1c2ccccc2CCc2ccccc21)CC(=O)c1ccc(Cl)cc1,-2.29,
CCc1ccc(C(=O)C(C)CN2CCCCC2)cc1 (centres undefined),5.09,
Nc1nc(Cl)nc2c1ncn2[C@@H]1O[C@H](CO)[C@@H](O)[C@@H]1F,,0.316 µM (active)
O=C1C(CCS(=O)c2ccccc2)C(=O)N(c2ccccc2)N1c1ccccc1 (centres undefined),-2,
NCCNc1cccc2ccccc12,3.04,
Cc1c[nH]c2ccccc12,3.33,
O=[N+]([O-])c1ccc(/C=N\O)o1,0.231,
C/C=C/C=N/NC(=O)c1ccncc1,-0.519,
CC[C@]12CCCN3CCc4c(n(c5ccccc45)C(=O)C1)[C@@H]32,-14.5,
CCc1nn(CCCN2CCN(c3cccc(Cl)c3)CC2)c(=O)n1CCOc1ccccc1,-9.73,
CCOC(=O)c1c(N)sc2c1CCN(Cc1ccccc1)C2,-6.09,
CCOC(=O)[C@@](C)(N)Cc1ccc(O)c(O)c1,2.19,
CC(C)n1c(/C=C/[C@@H](O)C[C@@H](O)CC(=O)O)c(-c2ccc(F)cc2)c2ccccc21,-21,
c1ccc(CC2=NCCN2)cc1,12.7,

# Tested on: HeLa
# Assay: as above
# Settings: Gynecologic cancer cell panel viability, ATPlite luminescence, 48 h; series mostly up to 57.5 µM; activity change, negative = cytotoxicity: at the top concentration
# How it was run: as §1
Structure (SMILES),"activity change, negative = cytotoxicity [%]",Potency
CO[C@H]1C=CO[C@@]2(C)Oc3c(C)c(O)c4c(O)c(c(/C=N/N5CCN(C)CC5)c(O)c4c3C2=O)NC(=O)/C(C)=C\C=C[C@H](C)[C@H](O)[C@@H](C)[C@@H](O)[C@@H](C)[C@H](OC(C)=O)[C@@H]1C,-13.8,
CCOc1ccccc1C(N)=O,-0.897,
O=C1OC(CN2CCOCC2)CN1/N=C/c1ccc([N+](=O)[O-])o1 (centres undefined),-21.7,
CN(C)CCOC(=O)C(c1ccccc1)C1(O)CCCC1 (centres undefined),0.427,
CC[C@H](c1ccc(O)cc1)[C@@H](CC)c1ccc(O)cc1,-2.81,
C[C@@]12C(=O)OC(=O)[C@]1(C)C1CCC2O1,,3.55 µM (active)
O=C(Oc1cccc2cccnc12)c1ccccc1,-5.18,
CCCCCCCCCCCCSCCOCCO,4.92,
C[C@H]1[C@H]2CC[C@H]3[C@@H]4CC=C5C[C@@H](N(C)C)CC[C@]5(C)[C@H]4CC[C@]23CN1C,-21.2,
CCCCC(CC)CN1CN(CC(CC)CCCC)CC(C)(N)C1 (centres undefined),-27.6,
C#C[C@]1(OC(C)=O)CC[C@H]2[C@@H]3CCC4=C/C(=N/O)CC[C@@H]4[C@H]3CC[C@@]21CC,,4.47 µM (active)
CCCCc1cc2ccccc2c(OCCN(C)C)n1,0.243,
CN(CCCN1c2ccccc2CCc2ccccc21)CC(=O)c1ccc(Cl)cc1,1.89,
CCc1ccc(C(=O)C(C)CN2CCCCC2)cc1 (centres undefined),-0.284,
Nc1nc(Cl)nc2c1ncn2[C@@H]1O[C@H](CO)[C@@H](O)[C@@H]1F,-6.68,
O=C1C(CCS(=O)c2ccccc2)C(=O)N(c2ccccc2)N1c1ccccc1 (centres undefined),1.1,
CN1CCN(CCC(=O)N2c3ccccc3Sc3ccc(C(F)(F)F)cc32)CC1,-10,
NCCNc1cccc2ccccc12,-0.179,
Cc1ccc2c(Br)cc(Br)c(O)c2n1,2.92,
CCCCCCCCNC(C)C(O)c1ccc(SC(C)C)cc1 (centres undefined),-1.62,
CNCCCCOc1ccccc1Cc1ccccc1,-4.54,
Cc1c[nH]c2ccccc12,3.81,
O=[N+]([O-])c1ccc(/C=N\O)o1,6.13,
C/C=C/C=N/NC(=O)c1ccncc1,12.1,
CCOC(=O)c1c(N)sc2c1CCN(Cc1ccccc1)C2,-0.503,
CCOC(=O)[C@@](C)(N)Cc1ccc(O)c(O)c1,4.08,
c1ccc(CC2=NCCN2)cc1,9.19,
O=c1[nH]c(=O)n([C@H]2C[C@H](O)[C@@H](CO)O2)cc1F,,5.01 µM (active)
